Among the data in PubChem BioAssay (NCI) are growth inhibition values, retold here.

SMILES strings stand for the structures. About 79,000 compounds went through this panel and 15% of them were active in at least one assay; those are over-represented in the sample as a whole. A number with no mark means an inactive call. Calls of active or inactive are those of the source. Cut-off read from the data, not from the text of the source: active = growth inhibition above about 70%; inactive = the rest.

The assay is described as follows: NCI Yeast Anticancer Drug Screen. Data for the rad50EPP+ strain (AID 151).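 Note: 0% = growth of vehicle-treated control cultures.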 The note with it: S. cerevisiae rad50 mutant strain, hits give high values. How it is done:
Growth inhibition of yeast strains with defined genetic alterations is measured as a screen for potential anti-cancer activity. Selected strains with alterations in DNA damage repair or cell cycle control were exposed to compounds and growth inhibition was measured relative to vehicle treated controls. The strain used in this assay is rad50EPP+

As for `COc1cc2ccnc(-c3c4ccccc4c(N)c4c(OC)c(OC)ccc34)c2cc1OC`, the growth inhibition (at 1.2 µM) is 0%; the growth inhibition (at 3.7 µM) was 11%; the growth inhibition (at 11.0 µM) was 22%; the growth inhibition (at 33.0 µM) is 31%; the growth inhibition (at 100.0 µM) is 49%.

For the compound `CC(C)C(C)/C=C\C(C)C1CCC2C3=CC=C4CC(O)CCC4(C)C3CCC21C` (stereo not given), the growth inhibition is, setting by setting: (at 1.2 µM) -2%; (at 3.7 µM) -3%; (at 11.0 µM) -9%; (at 33.0 µM) -9%; (at 100.0 µM) 1%.

As for `C[Si](C)(C)/C=C/CCNC(C#N)c1ccccc1` (stereo not given), the growth inhibition is -28% (at 1.2 µM); -44% (at 3.7 µM); -17% (at 11.0 µM); -30% (at 33.0 µM); 74% (active) (at 100.0 µM).

On to `O=C1c2ccccc2C(=O)N1CCCC(=O)n1cc(F)c(=O)[nH]c1=O`, for which the growth inhibition by setting is: (at 1.2 µM) -25%; (at 3.7 µM) -16%; (at 11.0 µM) 27%; (at 33.0 µM) 69%; (at 100.0 µM) 88% (active).

Turning to `COc1cc2cc3c4cc(OC)c(OC)cc4cc[n+]3c(C)c2cc1OC`, the growth inhibition (at 1.2 µM) is -18%; the growth inhibition (at 3.7 µM) was -17%; the growth inhibition (at 11.0 µM) was -21%; the growth inhibition (at 33.0 µM) is -20%; the growth inhibition (at 100.0 µM) is -26%.

`O=C(O)c1ccc(N2C(=O)C=CC2=O)cc1`: the growth inhibition is 2% (at 1.2 µM); 5% (at 3.7 µM); 8% (at 11.0 µM); 22% (at 33.0 µM); 40% (at 100.0 µM).

With `COC(C(O)CO)C(O)C(O)C(=O)NNc1ccccc1` (stereo not given), the growth inhibition is, setting by setting: (at 1.2 µM) 15%; (at 3.7 µM) 29%; (at 11.0 µM) 37%; (at 33.0 µM) 41%; (at 100.0 µM) 68%.

Take `CC1=CC(=C(c2ccc(N)cc2)c2ccc(N)cc2)C=CC1=N`: the growth inhibition reads like this: (at 1.2 µM) 15%; (at 3.7 µM) 22%; (at 11.0 µM) 20%; (at 33.0 µM) 29%; (at 100.0 µM) 51%.
